ADAM17 inh – ADAM17 inhibitors, primary screen, biochemical, QFRET; Disintegrin and metalloproteinase domain-containing protein 17 (Homo sapiens), P78536; recombinant ADAM17, EDANS/DABCYL FRET peptide cleavage; inhibition, % at 6.95 µM; 0.83% of 370,000 active; AID 720648, 2013;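 active = inhibition above the mean of compounds lying between control limits plus 3 SD, set per campaign, cut at about 8.5% in these data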
PLC-gamma1 inh – PLC-gamma1 enzyme inhibitors, primary screen, biochemical, fluorescence, purified enzyme. 1-phosphatidylinositol 4,5-bisphosphate phosphodiesterase gamma-1 (Homo sapiens), P19174. fluorogenic substrate. inhibition, % at 12.2 µM. 0.84% of 370,000 active. AID 720700, 2013; in the data active = inhibition above about 9.5%
proKLK7 act – proKLK7 zymogen activators, primary screen, biochemical, fluorescence intensity; Kallikrein-7 (Homo sapiens), P49862; purified proKLK7, EDANS-DABCYL substrate fluorescence; 100% is mature enzyme control, 0% vehicle; activation, % at 7 µM; 0.9% of 370,000 active;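 active = activation above the mean of all tested compounds plus 3 SD, computed per campaign excluding outliers beyond control limits, cut at about 13% in these data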
Target sequence (P49862 whole entry, looked up): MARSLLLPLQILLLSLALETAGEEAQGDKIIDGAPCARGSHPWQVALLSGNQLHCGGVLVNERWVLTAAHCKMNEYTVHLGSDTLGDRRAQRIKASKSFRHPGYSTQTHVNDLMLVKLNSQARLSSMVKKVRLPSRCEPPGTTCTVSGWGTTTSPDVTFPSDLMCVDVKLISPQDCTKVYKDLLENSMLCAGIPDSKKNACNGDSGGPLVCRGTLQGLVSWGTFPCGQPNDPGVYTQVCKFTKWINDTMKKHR
ADAM10 inh – human ADAM10 inhibitors, primary screen, biochemical, QFRET, HTS | inhibition, % at 7 µM | Disintegrin and metalloproteinase domain-containing protein 10 (Homo sapiens), O14672 | 0.62% of 370,000 active | recombinant ADAM10, EDANS/DABCYL FRET peptide cleavage, 3 h | AID 720582, 2013;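 active = inhibition above a per-campaign cutoff equal to the mean of compounds falling between control-based bounds plus 3 SD, cut at about 20% in these data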
HGIII-sPLA2 inh – human group III sPLA2 inhibitors, primary screen, biochemical, QFRET, BODIPY PC-A2 liposome substrate | Group 3 secretory phospholipase A2 (Homo sapiens), Q9NZ20 | QFRET BODIPY PC-A2 liposome hydrolysis, fluorescence | inhibition, % at 12.2 µM | 0.56% of 370,000 active | AID 743126, 2013;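 active = inhibition above mean plus 3 SD of compounds lying within the high and low control bounds, cut at about 19% in these data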
PLCb3 inh – human PLC-beta3 inhibitors, primary screen, biochemical, fluorescence; 1-phosphatidylinositol 4,5-bisphosphate phosphodiesterase beta-3 (Homo sapiens), Q01970; Purified PLC-beta3, fluorogenic substrate; inhibition, % at 12.2 µM; 0.18% of 370,000 active; AID 720704, 2013; in the data active = inhibition above about 11%
proKLK7 act conf – proKLK7 zymogen activators, confirmation, biochemical, fluorescence intensity, triplicate | shares compounds with proKLK7 act | purified proKLK7, EDANS-DABCYL substrate fluorescence; scaled: vehicle 0, mature enzyme 100 | activation, % at 7 µM | 68% of 3,200 active | AID 686949, 2013;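 active = activation, as change over the incubation, above the mean of all tested compounds plus 3 SD, cut at about 13% in these data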
EDANS-DABCYL int – EDANS-DABCYL substrate optical interference, artefact control for kallikrein-7 zymogen activator project, biochemical, fluorescence intensity, high throughput. no enzyme, 4 h; solvent 0%, active enzyme control 100%. activation, % at 7 µM. 80% of 3,200 active. shares compounds with proKLK7 act;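 active = activation above the all-compound mean plus 3 SD, ignoring values outside control-based bounds, cut at about 4.8% in these data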;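 note: value is the 4 h activation minus the activation read at time zero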
Each line names hits and unclear results; the compound was inactive in the other large screens (follow-up assays come after a bar, where shown). A selection: hits, their analogues and other compounds. The true share with any hit is near 3.4%.

CCOC(=O)N1C(=O)C[C@](Sc2ccc(OC)cc2)(C(=O)N(C)C)[C@H]1c1ccc(OC)cc1	none
COc1ccc(CN(CCN2CCOCC2)C(=O)c2cccc(F)c2F)cc1OC	none
COCCNc1oc(-c2ccc(Cl)cc2)nc1C#N	proKLK7 act 22 | proKLK7 act conf 13 | EDANS-DABCYL int 12
CCOC(=O)C1=C(C)Nc2ccccc2N/C1=N\S(=O)(=O)c1cccc(Cl)c1	none
COCCOC(=O)c1c(N)n(CCCN2CCOCC2)c2nc3ccccc3nc12	proKLK7 act 46.0 | proKLK7 act conf 75.4 | EDANS-DABCYL int 79.2
O=C(NN1C(=O)NC2(CCCCC2)C1=O)c1cc(F)cc(F)c1	none
Cc1c(Cc2ccccc2)c(=O)oc2c(O)c(O)ccc12	none
CCOC(=O)[C@@]12CCCC3=C1N(CCC3)C(=O)[C@H]2CC(=O)N1CCSCC1	none
CN1CCSc2ccc(C(=O)NCc3ccccc3)cc21	proKLK7 act 42.9 | proKLK7 act conf inactive | EDANS-DABCYL int 24.1
Cc1onc(-c2ccccc2)c1C(=O)NC(=S)NNC(=O)c1ccc(O)cc1	none
COC(=O)[C@]12C[C@H](CC(=O)NCc3ccc(C)o3)C(=O)N(Cc3ccco3)C1=C[C@H](COCc1ccccc1)O[C@@H]2C	none
C=CCN1C(=O)c2n[nH]c(COC)c2C1c1ccc(C)cc1 (stereo not given)	none
O=c1c2ccccc2c(/C=N/NS(=O)(=O)c2ccccc2)c(O)n1-c1ccccn1	proKLK7 act 46 | proKLK7 act conf 92 | EDANS-DABCYL int 94
COC(=O)c1c(C#N)c(N)nc2c1CCCC2	proKLK7 act 78 | proKLK7 act conf 72 | EDANS-DABCYL int 75
CC(C)n1c(=NC(=O)c2ccco2)c(C#N)cc2c(=O)n3ccccc3cc21	proKLK7 act 45.2 | proKLK7 act conf 21.6 | EDANS-DABCYL int 18.8
Cc1ccc(-c2nnc(SCC(=O)Nc3ccc(-c4nc5ccc(C)cc5s4)cc3)n2Cc2ccco2)cc1	proKLK7 act 104 | proKLK7 act conf 94 | EDANS-DABCYL int 116
NC1=Nc2cccc3cccc1c23	proKLK7 act 52.8 | proKLK7 act conf 25.0 | EDANS-DABCYL int 27.2
COC(=O)[C@]12C[C@H](CC(=O)NCc3ccccc3)C(=O)N(Cc3ccco3)C1=C[C@H](C1CCCC1)O[C@@H]2C	none
Cc1cccn2c(=O)c3cc(C(=O)N4CCN(C(=O)c5ccco5)CC4)n(C)c3nc12	proKLK7 act 20 | proKLK7 act conf 23 | EDANS-DABCYL int 35
CN(C)Cc1c(O)ccc2c(=O)c(-c3ccc(Cl)cc3)coc12	proKLK7 act 33 | proKLK7 act conf 39 | EDANS-DABCYL int 37
Cc1c(Cc2ccccc2)c(=O)oc2cc(O)ccc12	proKLK7 act 88 | proKLK7 act conf 71 | EDANS-DABCYL int 80
CCn1c(=O)n2n(c1=O)[C@H]1C[N+](Cc3ccc4c(c3)OCO4)=C(N)NC1=C(C)C2	none (no result: proKLK7 act)
CCCc1cc(=O)oc2c3c(cc(OCC(=O)N4CCC(C(=O)O)CC4)c12)OC(C)(C)CC3	proKLK7 act 65 | proKLK7 act conf 77 | EDANS-DABCYL int 76
CCOC(=O)c1oc2c(CN3CCN(C)CC3)c(O)ccc2c(=O)c1-c1ccccc1OC	none
O=C(C1CC1)n1ccc2ccc(-c3ccc4ccn(Cc5ccccc5)c4c3)cc21	none
COC(=O)CC[C@H](/C=C/C(=O)OC(C)(C)C)Sc1ccc(C(C)(C)C)cc1	none
COc1ccccc1Oc1coc2c(CN3CCOCC3)c(O)ccc2c1=O	proKLK7 act 193 | proKLK7 act conf 68 | EDANS-DABCYL int 80
CC(C)(C)CSc1nnc(-c2cccnc2)n1Cc1ccccc1	none
COC(=O)[C@]12C[C@H](CC(=O)N3CCCCC3)C(=O)N(Cc3ccc4c(c3)OCO4)C1=C[C@H](C(C)C)O[C@@H]2C1CC1	none
COc1ccc(-c2cn3cccnc3n2)cc1F	proKLK7 act 64 | proKLK7 act conf 78 | EDANS-DABCYL int 83
COc1cccc(Oc2c(C)oc3c(CN4CCCC4)c(O)ccc3c2=O)c1	proKLK7 act 75 | proKLK7 act conf 74 | EDANS-DABCYL int 78
COc1ccc(NC(=O)NNC(=O)CCn2nc(C)c([N+](=O)[O-])c2C)cc1OC	none
CCCOC(=O)c1ccc(Oc2coc3c(CN(CC)CC)c(O)ccc3c2=O)cc1	proKLK7 act 60 | proKLK7 act conf inactive | EDANS-DABCYL int 48
CCOC(=O)c1c(NC(=O)c2ccco2)n(C2CCCCC2)c2nc3ccccc3nc12	proKLK7 act 21 | proKLK7 act conf inactive | EDANS-DABCYL int inactive
CC(=O)/C=C(\C)Nc1ccc(-c2cnc(-c3ccccc3)o2)cc1	proKLK7 act 57 | proKLK7 act conf 63 | EDANS-DABCYL int 64
Cc1ccc2nc(-c3ccc(NC(=O)CSc4nnc(-c5cccc(Cl)c5)n4Cc4ccco4)cc3)sc2c1	proKLK7 act 70 | proKLK7 act conf inactive | EDANS-DABCYL int inactive
CCOC(=O)c1cc2c(=O)n3cccc(C)c3nc2n(CC(C)C)c1=NC(=O)c1ccco1	proKLK7 act 74 | proKLK7 act conf inactive | EDANS-DABCYL int 5.7
O=C(NNC(=O)c1cccs1)c1ccc(Cl)c(S(=O)(=O)N2CCCC2)c1	none
NC(=O)CC(NC(=O)Cc1ccc(Br)cc1)c1ccc(NC2CCC2)c([N+](=O)[O-])c1 (stereo not given)	none
COc1c2c(cc3c1c(=O)c1ccccc1n3C)OCO2	proKLK7 act 45 | proKLK7 act conf 56 | EDANS-DABCYL int 77
COc1ccc(-c2cc3nc(CCl)[nH]c(=O)c3s2)cc1	proKLK7 act 19.2 | proKLK7 act conf inactive | EDANS-DABCYL int inactive
O=C(N/N=C/c1cc2c(cc1Br)OCO2)c1c[nH]c2ccccc12	proKLK7 act 14.8 | proKLK7 act conf inactive | EDANS-DABCYL int inactive
Cc1oc2c(CN3CCCCC3C)c(O)ccc2c(=O)c1-c1ccccc1 (stereo not given)	proKLK7 act 34 | proKLK7 act conf 47 | EDANS-DABCYL int 59
C=CCN(CC=C)Cc1c(O)ccc2c(=O)c(-c3ccccc3)coc12	proKLK7 act 38 | proKLK7 act conf 26 | EDANS-DABCYL int 29

Compound activity as filed in PubChem BioAssay.
